# Experimental data: PubChem BioAssay (EPA / NIEHS)
# Records with an inconclusive call do not appear. Active and inactive are the calls of the source. The calls were made as follows: active = hit-call score of the fitted dose curve at least 0.9, where 1 is the maximum; inconclusive = response in the unintended direction; inactive = score below 0.9.
# Key:
# [1] = target: human MAP Kinase-Activated Protein Kinase 2 (MAPKAPK2), MAPKAPK2 (gene 9261) (UniProt P49137); assay: NVS_ENZ_hMAPKAPK2: NovaScreen (NVS) Enzymatic Assay for human MAP Kinase-Activated Protein Kinase 2 (MAPKAPK2) (AID 2283178)
# human MAP Kinase-Activated Protein Kinase 2 (MAPKAPK2), MAPKAPK2 (gene 9261), sequence (P49137 whole entry, looked up): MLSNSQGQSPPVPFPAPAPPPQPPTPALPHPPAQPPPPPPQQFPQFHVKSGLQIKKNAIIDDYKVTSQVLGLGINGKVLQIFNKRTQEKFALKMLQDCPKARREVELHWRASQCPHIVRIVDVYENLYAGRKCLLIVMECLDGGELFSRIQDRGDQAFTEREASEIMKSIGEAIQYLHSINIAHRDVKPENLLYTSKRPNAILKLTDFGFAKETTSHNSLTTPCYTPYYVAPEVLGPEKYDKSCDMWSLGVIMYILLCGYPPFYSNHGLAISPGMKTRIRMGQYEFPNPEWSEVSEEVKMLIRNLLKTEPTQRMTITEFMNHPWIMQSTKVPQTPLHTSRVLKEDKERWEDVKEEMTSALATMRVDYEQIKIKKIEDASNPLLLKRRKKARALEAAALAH
# Procedure: NVS_ENZ_hMAPKAPK2 is a biochemical, single-readout assay that uses extracted gene-proteins in a cell-free assay. Measurements were taken 1 hour after chemical dosing in a 384-well plate.NVS_ENZ_hMAPKAPK2 is one of one assay component(s) measured or calculated from the NVS_ENZ_hMAPKAPK2 assay. It is designed to make measurements of enzyme activity, a form of enzyme reporter, as detected with fluorescence intensity signals by Fluorescence and electrophoretic mobility shift technology.Data from the assay component NVS_ENZ_hMAPKAPK2 was analyzed into 1 assay endpoint. This assay endpoint, NVS_ENZ_hMAPKAPK2, was analyzed in the positive analysis fitting direction relative to DMSO as the negative control and baseline of activity. Using a type of enzyme reporter, loss-of-signal activity can be used to understand changes in the enzymatic activity as they relate to the gene MAPKAPK2. Furthermore, this assay endpoint can be referred to as a primary readout, because this assay has produced multiple assay endpoints where this one serves a enzymatic activity function. To generalize the intended target to other relatable targets, this assay endpoint is annotated to the kinase intended target family, where the subfamily is serine/threonine kinase. […]
# [2] = target: human Matrix Metalloproteinase-2 (MMP2), MMP2 (gene 4313) (UniProt P08253); assay: NVS_ENZ_hMMP2: NovaScreen (NVS) Enzymatic Assay for human Matrix Metalloproteinase-2 (MMP2) (AID 2283184)
# human Matrix Metalloproteinase-2 (MMP2), MMP2 (gene 4313), sequence (P08253 whole entry, looked up): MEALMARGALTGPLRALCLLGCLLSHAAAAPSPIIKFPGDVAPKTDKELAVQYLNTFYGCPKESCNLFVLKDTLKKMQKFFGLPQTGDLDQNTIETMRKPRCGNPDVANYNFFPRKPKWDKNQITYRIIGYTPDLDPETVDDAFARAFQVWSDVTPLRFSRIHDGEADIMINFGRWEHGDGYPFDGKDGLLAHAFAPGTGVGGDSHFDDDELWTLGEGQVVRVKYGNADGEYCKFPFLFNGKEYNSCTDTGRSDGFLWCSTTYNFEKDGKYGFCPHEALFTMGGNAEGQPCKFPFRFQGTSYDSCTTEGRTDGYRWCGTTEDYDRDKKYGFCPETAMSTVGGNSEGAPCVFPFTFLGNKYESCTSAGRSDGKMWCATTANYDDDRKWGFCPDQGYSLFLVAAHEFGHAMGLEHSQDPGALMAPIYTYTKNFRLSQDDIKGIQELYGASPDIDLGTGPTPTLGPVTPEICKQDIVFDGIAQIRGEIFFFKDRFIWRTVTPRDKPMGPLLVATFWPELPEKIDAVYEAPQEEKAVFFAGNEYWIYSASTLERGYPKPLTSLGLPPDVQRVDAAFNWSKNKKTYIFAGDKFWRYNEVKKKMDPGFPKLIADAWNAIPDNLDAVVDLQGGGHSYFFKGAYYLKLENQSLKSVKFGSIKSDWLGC
# How it was run: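 Compounds first screened in duplicate at a single 25 uM, with actives followed up in concentration series. Recombinant human MMP2 cleaves a fluorogenic substrate; fluorescence taken at 1 h, inhibition fitted relative to DMSO.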
# [3] = target: sheep Cyclooxygenase-2 (Cox2), PTGS2 (gene 443460) (UniProt P79208); assay: NVS_ENZ_oCOX2: NovaScreen (NVS) Enzymatic Assay for sheep Cyclooxygenase-2 (Cox2) (AID 2283231)
# sheep Cyclooxygenase-2 (Cox2), PTGS2 (gene 443460), sequence (P79208 whole entry, looked up): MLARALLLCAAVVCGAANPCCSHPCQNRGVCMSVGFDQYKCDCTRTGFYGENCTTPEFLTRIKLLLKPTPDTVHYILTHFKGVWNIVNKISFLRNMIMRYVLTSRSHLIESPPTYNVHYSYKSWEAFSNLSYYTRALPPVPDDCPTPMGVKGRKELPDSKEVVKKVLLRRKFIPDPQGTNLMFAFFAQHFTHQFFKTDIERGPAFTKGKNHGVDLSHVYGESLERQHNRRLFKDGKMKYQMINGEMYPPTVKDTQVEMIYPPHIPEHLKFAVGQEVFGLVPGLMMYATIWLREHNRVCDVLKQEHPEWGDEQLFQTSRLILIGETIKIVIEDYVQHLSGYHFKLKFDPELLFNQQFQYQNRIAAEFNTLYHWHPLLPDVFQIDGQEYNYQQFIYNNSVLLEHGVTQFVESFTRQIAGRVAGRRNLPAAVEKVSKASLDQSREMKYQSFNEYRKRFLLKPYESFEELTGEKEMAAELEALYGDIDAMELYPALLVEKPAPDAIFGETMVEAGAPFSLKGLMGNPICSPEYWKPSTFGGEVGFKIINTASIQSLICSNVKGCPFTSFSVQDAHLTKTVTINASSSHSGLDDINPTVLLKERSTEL
# How it was run: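 Enzyme extracted from ovine placenta tested cell-free; activity read colorimetrically by absorbance 0.66 hour after dosing. Primary screen in duplicate at 25 uM; hits rerun as concentration series to 50 uM, loss of signal versus DMSO baseline.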
# [4] = target: human Vascular Endothelial Growth Factor Receptor 1 (VEGFR1), FLT1 (gene 2321) (UniProt P17948); assay: NVS_ENZ_hVEGFR1: NovaScreen (NVS) Enzymatic Assay for human Vascular Endothelial Growth Factor Receptor 1 (VEGFR1) (AID 2283226)
# human Vascular Endothelial Growth Factor Receptor 1 (VEGFR1), FLT1 (gene 2321), sequence (P17948 whole entry, looked up): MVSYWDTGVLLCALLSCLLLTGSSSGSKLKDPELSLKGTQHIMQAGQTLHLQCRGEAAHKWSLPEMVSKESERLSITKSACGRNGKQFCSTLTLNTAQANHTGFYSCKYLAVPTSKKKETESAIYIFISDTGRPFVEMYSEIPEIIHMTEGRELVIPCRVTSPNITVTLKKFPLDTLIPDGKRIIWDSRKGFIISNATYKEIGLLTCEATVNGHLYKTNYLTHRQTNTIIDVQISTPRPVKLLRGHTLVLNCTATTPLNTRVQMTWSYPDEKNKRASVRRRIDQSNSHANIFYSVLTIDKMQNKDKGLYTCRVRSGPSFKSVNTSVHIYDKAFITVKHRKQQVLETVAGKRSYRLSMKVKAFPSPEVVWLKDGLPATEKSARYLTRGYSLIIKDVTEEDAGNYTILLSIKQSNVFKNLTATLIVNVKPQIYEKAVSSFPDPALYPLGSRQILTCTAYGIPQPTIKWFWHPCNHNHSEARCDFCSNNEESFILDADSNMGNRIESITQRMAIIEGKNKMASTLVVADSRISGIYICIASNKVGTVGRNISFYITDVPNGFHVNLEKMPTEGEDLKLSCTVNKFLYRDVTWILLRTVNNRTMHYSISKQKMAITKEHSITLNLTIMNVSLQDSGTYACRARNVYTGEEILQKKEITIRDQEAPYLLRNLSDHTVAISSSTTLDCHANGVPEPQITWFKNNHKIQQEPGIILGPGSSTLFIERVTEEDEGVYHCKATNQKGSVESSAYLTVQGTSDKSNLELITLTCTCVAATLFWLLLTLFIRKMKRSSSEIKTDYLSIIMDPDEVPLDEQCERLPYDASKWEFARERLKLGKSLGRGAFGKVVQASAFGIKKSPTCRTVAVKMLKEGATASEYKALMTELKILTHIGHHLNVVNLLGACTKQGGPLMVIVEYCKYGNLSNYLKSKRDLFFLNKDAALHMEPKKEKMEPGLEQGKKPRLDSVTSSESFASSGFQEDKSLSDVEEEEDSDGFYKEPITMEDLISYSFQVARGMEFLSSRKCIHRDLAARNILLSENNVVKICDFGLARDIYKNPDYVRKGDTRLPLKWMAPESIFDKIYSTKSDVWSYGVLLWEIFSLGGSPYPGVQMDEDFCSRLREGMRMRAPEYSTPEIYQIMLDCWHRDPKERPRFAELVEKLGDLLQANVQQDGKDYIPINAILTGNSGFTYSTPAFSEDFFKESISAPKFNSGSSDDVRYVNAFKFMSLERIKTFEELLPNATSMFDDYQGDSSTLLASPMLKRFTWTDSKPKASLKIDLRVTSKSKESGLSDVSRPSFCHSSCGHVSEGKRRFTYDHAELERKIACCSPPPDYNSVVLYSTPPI
# How it was run: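 Kinase activity of recombinant human VEGFR1 was read by fluorescence after electrophoretic separation of product from substrate, 1 h post-dosing; initial duplicate single-point testing at 25 uM, followed by concentration-series follow-up, with DMSO as baseline.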
# [5] = target: rat Constitutive Nitric Oxide Synthase (CNOS), Nos1 (gene 24598) (UniProt P29476); assay: NVS_ENZ_rCNOS: NovaScreen (NVS) Enzymatic Assay for rat Constitutive Nitric Oxide Synthase (CNOS) (AID 2283236)
# rat Constitutive Nitric Oxide Synthase (CNOS), Nos1 (gene 24598), sequence (P29476 whole entry, looked up): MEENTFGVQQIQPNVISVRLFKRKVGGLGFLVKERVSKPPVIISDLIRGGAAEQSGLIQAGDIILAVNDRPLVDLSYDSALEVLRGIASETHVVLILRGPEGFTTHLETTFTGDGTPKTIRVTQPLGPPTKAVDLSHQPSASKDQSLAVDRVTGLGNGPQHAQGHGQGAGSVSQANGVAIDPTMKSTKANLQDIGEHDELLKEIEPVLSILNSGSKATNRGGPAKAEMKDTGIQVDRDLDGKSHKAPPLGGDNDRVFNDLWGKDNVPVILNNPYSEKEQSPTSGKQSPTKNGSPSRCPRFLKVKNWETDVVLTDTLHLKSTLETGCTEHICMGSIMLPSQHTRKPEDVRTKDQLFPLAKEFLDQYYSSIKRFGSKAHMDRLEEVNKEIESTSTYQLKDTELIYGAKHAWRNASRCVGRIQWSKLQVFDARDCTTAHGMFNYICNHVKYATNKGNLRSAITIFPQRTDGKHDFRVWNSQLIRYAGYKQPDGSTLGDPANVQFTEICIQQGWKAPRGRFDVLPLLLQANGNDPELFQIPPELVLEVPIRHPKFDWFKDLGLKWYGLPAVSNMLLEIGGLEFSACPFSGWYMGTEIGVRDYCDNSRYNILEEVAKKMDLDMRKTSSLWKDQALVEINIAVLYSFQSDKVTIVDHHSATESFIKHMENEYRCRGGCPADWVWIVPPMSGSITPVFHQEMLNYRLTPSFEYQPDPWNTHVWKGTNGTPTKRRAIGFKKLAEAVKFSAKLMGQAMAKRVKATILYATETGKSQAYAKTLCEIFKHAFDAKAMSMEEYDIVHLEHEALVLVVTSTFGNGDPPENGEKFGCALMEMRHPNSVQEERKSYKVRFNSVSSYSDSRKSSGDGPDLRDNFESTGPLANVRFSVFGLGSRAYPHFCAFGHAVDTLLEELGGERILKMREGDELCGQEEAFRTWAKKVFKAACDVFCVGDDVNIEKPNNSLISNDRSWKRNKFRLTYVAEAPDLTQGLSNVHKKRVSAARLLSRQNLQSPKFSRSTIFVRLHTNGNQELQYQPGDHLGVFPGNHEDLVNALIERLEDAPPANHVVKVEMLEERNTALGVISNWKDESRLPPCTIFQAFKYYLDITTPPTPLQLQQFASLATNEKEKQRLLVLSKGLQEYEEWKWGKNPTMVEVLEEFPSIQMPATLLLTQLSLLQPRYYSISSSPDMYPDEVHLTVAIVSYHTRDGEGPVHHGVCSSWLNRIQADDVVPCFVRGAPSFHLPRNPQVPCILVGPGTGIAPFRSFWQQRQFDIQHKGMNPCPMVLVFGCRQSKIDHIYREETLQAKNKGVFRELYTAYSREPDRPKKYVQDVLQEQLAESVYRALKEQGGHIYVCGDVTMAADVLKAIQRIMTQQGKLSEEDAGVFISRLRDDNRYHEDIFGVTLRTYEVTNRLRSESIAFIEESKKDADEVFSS
# How it was run: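 Single 25 uM duplicate screen, then concentration series to 50 uM for chemicals meeting threshold. Rat brain membrane-derived CNOS activity detected radiometrically by filtration and scintillation counting, 1 h after compound addition; DMSO as baseline.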
# [6] = target: guinea pig Leukotriene D4 Receptor (LTD4), CYSLTR1 (gene 100135514) (UniProt Q2NNR5); assay: NVS_GPCR_gLTD4: NovaScreen (NVS) G Protein-Coupled Receptor Assay for guinea pig Leukotriene D4 Receptor (LTD4) (AID 2283248)
# guinea pig Leukotriene D4 Receptor (LTD4), CYSLTR1 (gene 100135514), sequence (Q2NNR5 whole entry, looked up): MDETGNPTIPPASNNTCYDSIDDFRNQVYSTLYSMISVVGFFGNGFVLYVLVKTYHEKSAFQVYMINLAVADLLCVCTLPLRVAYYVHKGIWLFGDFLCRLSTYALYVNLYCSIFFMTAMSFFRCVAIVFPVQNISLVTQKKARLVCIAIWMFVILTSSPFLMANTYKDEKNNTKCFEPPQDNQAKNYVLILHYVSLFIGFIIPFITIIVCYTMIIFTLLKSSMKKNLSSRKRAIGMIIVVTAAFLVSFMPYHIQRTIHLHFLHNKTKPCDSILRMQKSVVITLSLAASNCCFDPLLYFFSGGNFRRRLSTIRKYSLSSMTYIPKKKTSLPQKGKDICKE
# How it was run: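 Guinea pig lung membrane preparation; bound radioligand measured by filter scintillation after 1 h, loss of signal versus DMSO marking displacement. Compounds tested at 25 uM in duplicate, hits retested to max 50 uM.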
smiles,measurement,setting,value
Nc1ccc(C(=O)O)cc1,outcome,[1],inactive
CCN1CN(CC)CN(CC)C1,outcome,[2],inactive
same,outcome,[3],inactive
Nc1cccc(N)n1,outcome,[4],inactive
C=C(C)C1CC=C(C)CC1 (configuration not stated),AC50,[3],19.3 µM (active)
Cc1ccc([N+](=O)[O-])cc1N,AC50,[5],7.96 µM (active)
CN1CCN(C)CC1,outcome,[6],inactive
